This note sets out measurements from PubChem BioAssay (EPA / NIEHS).

Read-out in assay [1]: Human Leukocyte Antigen - DR isotype (HLADR), HLA-DRA (gene 3122)
Briefly: BSK_BE3C_HLADR: BioMAP Diversity Plus: BE3C Assay for Human Leukocyte Antigen - DR isotype (HLADR) Biomarker Activity (AID 2283032). Particulars: primary human bronchial epithelial cells; actives raise or lower the signal. An outline of the steps:
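Cell-surface HLA-DR ELISA readout at 24 h after dosing in the BE3C primary human lung bronchial epithelial system; gain or loss of signal against DMSO, with parallel sulforhodamine B staining of total protein for overt cytotoxicity.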

Read-out in assay [2]: Vascular cell adhesion molecule 1 (VCAM1), VCAM1 (gene 7412)
The experiment in a line: BSK_4H_VCAM1: BioMAP Diversity Plus: 4H Assay for Vascular cell adhesion molecule 1 (VCAM1) Biomarker Activity (AID 2283033).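 As to outcome: cell-surface VCAM-1 protein measured by ELISA.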 To be noted: primary human endothelial cells (HUVEC); actives raise or lower the signal. An outline of the steps:
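VCAM-1 ELISA read 24 h after chemical dosing of HUVEC in the BioMAP 4H system, with gain or loss of signal fitted relative to DMSO. Parallel SRB staining (560 nm) checked overt cytotoxicity.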

Read-out in assay [3]: Interferon-gamma inducible Protein 10 (IP10), CXCL10 (gene 3627)
The experiment in a line: BSK_BE3C_IP10: BioMAP Diversity Plus: BE3C Assay for Interferon-gamma inducible Protein 10 (IP10) Biomarker Activity (AID 2283034). To be noted: primary human bronchial epithelial cells; actives raise or lower the signal. An outline of the steps:
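IP-10 quantified by ELISA in human primary bronchial epithelial cell cultures at 24 hours post-dosing. Gain or loss of signal fitted relative to DMSO; parallel SRB staining assessed overt cytotoxicity.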

Read-out in assay [4]: Monokine induced gamma interferon (MIG), CXCL9 (gene 4283)
Briefly: BSK_BE3C_MIG: BioMAP Diversity Plus: BE3C Assay for Monokine induced gamma interferon (MIG) Biomarker Activity (AID 2283035). Particulars: primary human bronchial epithelial cells; actives raise or lower the signal. An outline of the steps:
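hu bronchial epithelial 1° cells, 24 h cpd; MIG by ELISA; bidirectional fit, DMSO = baseline.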

Read-out in assay [5]: Transforming growth factor beta 1 (TGFb1), TGFB1 (gene 7040)
The experiment in a line: BSK_BE3C_TGFb1: BioMAP Diversity Plus: BE3C Assay for Transforming growth factor beta 1 (TGFb1) Biomarker Activity (AID 2283036;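 as to outcome: TGF-b1 protein level measured by ELISA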). Particulars: primary human bronchial epithelial cells; actives raise or lower the signal. An outline of the steps: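 ELISA readout of TGF-b1 from human lung bronchial epithelial primary cells, taken 24 h post-treatment. Gain or loss of signal fitted relative to DMSO baseline, with parallel SRB staining for overt cytotoxicity.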

Read-out in assay [6]: Plasminogen activator inhibitor-1 (PAI1), SERPINE1 (gene 5054)
The experiment in a line: BSK_BE3C_PAI1: BioMAP Diversity Plus: BE3C Assay for Plasminogen activator inhibitor-1 (PAI1) Biomarker Activity (AID 2283037). To be noted: primary human bronchial epithelial cells; actives raise or lower the signal. An outline of the steps: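 PAI-1 was measured by ELISA in human primary bronchial epithelial cultures 24 h after chemical dosing, with cytotoxicity checked by SRB total-protein staining in parallel cultures. Activity was fitted in both directions relative to DMSO.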

Read-out in assay [7]: urokinase plasminogen activator (uPA), PLAU (gene 5328)
Briefly: BSK_BE3C_uPA: BioMAP Diversity Plus: BE3C Assay for urokinase plasminogen activator (uPA) Biomarker Activity (AID 2283038).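 As to outcome: uPA protein level quantified by ELISA in cell cultures; uPA read one day after compound addition.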 Particulars: primary human bronchial epithelial cells; actives raise or lower the signal. An outline of the steps: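 Bronchial epithelial cells (human, primary); chemical 24 h; uPA by ELISA; bidirectional fit vs DMSO. SRB (0.1%, after 10% TCA fixation, 560 nm) in parallel cultures for cytotoxicity.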

Read-out in assay [8]: Urokinase-type plasminogen activator receptor (uPAR), PLAUR (gene 5329)
Briefly: BSK_BE3C_uPAR: BioMAP Diversity Plus: BE3C Assay for Urokinase-type plasminogen activator receptor (uPAR) Biomarker Activity (AID 2283039).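 As to outcome: cells exposed to compound for one day before measurement.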 To be noted: primary human bronchial epithelial cells; actives raise or lower the signal. An outline of the steps: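 uPAR levels were measured by ELISA after 24 h compound treatment of primary human bronchial epithelial cells, fitted in both directions relative to DMSO. Parallel SRB staining served as the cytotoxicity read-out.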

Read-out in assay [9]: Interleukin-6 (IL6), IL6 (gene 3569)
Briefly: BSK_CASM3C_IL6: BioMAP Diversity Plus: CASM3C Assay for Interleukin-6 (IL6) Biomarker Activity for (AID 2283040). Particulars: primary human coronary artery smooth muscle cells; actives raise or lower the signal.

Read-out in assay [10]: Tissue plasminogen activator (tPA), PLAT (gene 5327)
The experiment in a line: BSK_BE3C_tPA: BioMAP Diversity Plus: BE3C Assay for Tissue plasminogen activator (tPA) Biomarker Activity (AID 2283041).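 As to outcome: tPA level quantified by ELISA one day after compound addition.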 Particulars: primary human bronchial epithelial cells; actives raise or lower the signal. An outline of the steps:
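tPA measured by ELISA 24 h after dosing human primary bronchial epithelial cells (BE3C system). Changes in either direction were fitted against DMSO. Parallel cultures were stained with SRB to flag overt cytotoxicity.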

The source made the active and inactive calls. The calls were made as follows: active = hit-call score of the fitted dose curve at least 0.9, where 1 is the maximum; inactive = score below 0.9.

With `CCCCCCCCN(C)CCCCCCCC`, the outcome in [1], in assay [2], in [3], in assay [4], in assay [5] and in assay [6] was inactive. Moreover, the result in assay [7], in [8], in [9] and in [10] was inactive.
On to `CO[C@H]1/C=C/O[C@@]2(C)Oc3c(C)c(O)c4c(O)c(c(/C=N/N5CCN(C)CC5)c(O)c4c3C2=O)NC(=O)/C(C)=C\C=C\[C@H](C)[C@H](O)[C@@H](C)[C@@H](O)[C@@H](C)[C@H](OC(C)=O)[C@@H]1C`, for which the result in assay [1], in assay [2], in assay [3], in assay [4], in assay [5] and in [6] was inactive. The outcome in assay [7], in assay [8], in assay [9] and in [10] was inactive.
Regarding `O=C(OCCCCCCOC(=O)c1ccccc1)c1ccccc1`, the outcome in [1], in assay [2], in [3], in [4], in [5] and in assay [6] was inactive. The result in assay [7], in assay [8], in assay [9] and in assay [10] was inactive.
Consider `O=C(O)c1ccccc1C(=O)OCc1ccccc1`, for which the result in assay [1], in assay [2], in assay [3], in assay [4], in assay [5] and in assay [6] was inactive. The result in assay [7], in assay [8], in assay [9] and in [10] was inactive.
`COCC(C)OCC(C)OCC(C)O` (configuration not stated): the result in assay [1], in [2], in assay [3], in assay [4], in assay [5] and in assay [6] was inactive. The outcome in assay [7], in [8], in assay [9] and in assay [10] was inactive.
Take `O=C(O)Cc1cc(I)c(Oc2ccc(O)c(I)c2)c(I)c1`: the AC50 was 17.6 µM (active) in [1]; 18.7 µM (active) in assay [2]; 10.3 µM (active) in [3]; 33.9 µM (active) in assay [4]; 15.2 µM (active) in assay [6]; 32.8 µM (active) in assay [8]. Besides, the AC50 is 29.6 µM (active) in assay [9] and 15.9 µM (active) in assay [10]. The result in assay [5] and in [7] was inactive.
Take `O=C1O[C@H]([C@@H](O)CO)C(O)=C1O`: the outcome in [1], in assay [2], in assay [3], in assay [4], in [5] and in assay [6] was inactive. The outcome in [7], in [8], in assay [9] and in assay [10] was inactive.
Regarding `OCCO`, the outcome in assay [1], in [2], in [3], in assay [4], in assay [5] and in assay [6] was inactive. Besides, the result in assay [7], in assay [8], in assay [9] and in assay [10] was inactive.
As for `CC(C)(C)c1csc(-c2cc3cc(OCc4ccccc4CC(=O)O)ccc3o2)n1`, the AC50 in assay [1] is 6.97 µM (active); in [2], 31.1 µM (active); in assay [3], 6.96 µM (active); in [4] it was 11.4 µM (active); in assay [6], 5.03 µM (active); in assay [7], 11.6 µM (active). For the same compound, the AC50 in [8] is 12.2 µM (active); in assay [10], 6.81 µM (active). Besides, the result in assay [5] and in [9] was inactive.
Take `CN1C(=O)N(c2ccccc2Br)Cc2cnc(Nc3ccc4c(c3)OCC(CO)O4)nc21` (configuration not stated): the AC50 in assay [1] was 28.5 µM (active); in assay [2] it was 15.2 µM (active); in assay [3] it was 19.3 µM (active); in [4], 34.7 µM (active); in assay [5], 20 µM (active); in [6], 1.63 µM (active). Moreover, the AC50 is 1.23 µM (active) in [8], 20 µM (active) in [9] and 4.46 µM (active) in assay [10].
With `Cc1ccc2oc(CN(Cc3ccccc3)C(=O)Nc3c(F)cc(F)cc3F)c(-c3ccc(Cl)cc3)c2c1`, the result in assay [1], in assay [2], in assay [3], in assay [4], in assay [5] and in assay [6] was inactive. The result in assay [7], in [8], in [9] and in [10] was inactive.
Take `O=C1c2ccccc2C(=O)N1CCc1noc(-c2ccc(CN3CCCCCC3)s2)n1`: the result in assay [1], in [2], in assay [3], in assay [4], in assay [5] and in assay [6] was inactive. In addition, the result in assay [7], in assay [8], in [9] and in assay [10] was inactive.
On to `O=c1[nH]sc2ccccc12`, for which the AC50 in assay [1] is 28.1 µM (active); in assay [2], 7.17 µM (active); in assay [3], 28 µM (active); in [4], 32.3 µM (active); in assay [5] it was 20 µM (active); in assay [6] it was 37.2 µM (active). Also, the AC50 in assay [7] is 33.6 µM (active); in assay [8] it was 35 µM (active); in assay [9], 8.69 µM (active); in assay [10] it was 11 µM (active).
Turning to `CCCCCCCCCCCO`, the outcome in assay [1], in [3], in assay [4], in assay [5], in [6] and in assay [7] was inactive. In addition, the outcome in assay [8], in [9] and in assay [10] was inactive. The AC50 in assay [2] is 20 µM (active).
As to `Clc1ccccc1C(c1ccccc1)(c1ccccc1)n1ccnc1`, the AC50 in assay [1] was 8.22 µM (active); in assay [2], 33.5 µM (active); in assay [3], 10.7 µM (active); in assay [4], 9.5 µM (active); in assay [5] it was 6.45 µM (active); in assay [6], 7.59 µM (active). Besides, the figures for the AC50 in assay [8], in assay [9] and in assay [10] were 9.68 µM (active), 31.9 µM (active) and 5.41 µM (active), respectively.
`c1ccc2n[nH]nc2c1`: the result in [1], in assay [2], in assay [3], in [4], in assay [5] and in [6] was inactive. Besides, the outcome in [8], in assay [9] and in [10] was inactive.
With `CCCCCCCC[Si](OCC)(OCC)OCC`, the result in [1], in assay [4], in assay [5], in assay [6], in assay [7] and in assay [8] was inactive. For the same compound, the result in assay [9] and in assay [10] was inactive. Also, the values for the AC50 in assay [2] and in assay [3] were 21.6 µM (active) and 26.3 µM (active), respectively.
As to `CCCCOC(=O)CC(CC(=O)OCCCC)(OC(C)=O)C(=O)OCCCC`, the concentration at half-maximal activity (AC50) in assay [1] is 20 µM (active). In addition, the outcome in assay [2], in assay [3], in assay [4], in assay [5], in assay [6] and in [7] was inactive. Moreover, the outcome in assay [8], in assay [9] and in assay [10] was inactive.

The term AC50 denotes the concentration at which the activity in the assay is half-maximal.
